From PubChem BioAssay
Only some compounds are listed: those with a hit (about 3% of all), similar ones and a draw of the others.
SENP8 block-1: SENP8 (human) protease inhibition | Q96LD8 | actives 0.64% (n = 360,000) | AID 602440 | recombinant SENP8, Nedd8 substrate fluorescence | inhibition, % at 20 µM; in the data active = inhibition mostly above about 40%, no sharp cut-off; inactive = mostly below about 27%
Target sequence (Q96LD8 whole entry, looked up): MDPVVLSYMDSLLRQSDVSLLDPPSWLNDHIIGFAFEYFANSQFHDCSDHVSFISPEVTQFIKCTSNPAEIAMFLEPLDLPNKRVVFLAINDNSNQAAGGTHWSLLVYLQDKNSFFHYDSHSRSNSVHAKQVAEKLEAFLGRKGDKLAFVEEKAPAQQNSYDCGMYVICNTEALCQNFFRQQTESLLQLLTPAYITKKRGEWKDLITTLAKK
TRAIL sens C8: sensitizes caspase-8 expressing cells to TRAIL | actives 1% (n = 360,000) | inhibition (viability loss, TRAIL sensitization), % at 10 µM | NB7+C8 cells + TRAIL, ATPlite viability luminescence | AID 624354;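 active = compounds causing at least 50% loss of cell viability in the single-dose screen, relative to plate controls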
SENP8 block-2: blocks the human protease SENP8 | inhibition, % at 10 µM | purified SENP8, Z-RLRGG-aminoluciferin cleavage, luminescence | actives 1.2% (n = 330,000) | AID 2540 | Q96LD8; in the data active = inhibition above about 50%
PPC-1+TRAIL kill: compounds killing PPC-1 cancer cells with TRAIL present (potentiator screen, no TRAIL-free arm); actives 0.41% (n = 220,000); PPC-1 cells + TRAIL, ATPLite viability luminescence; cell killing (% activity), % at 4 µM or 5 µM; AID 1443;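 active = cell killing above 50% in the first pass at 4 µM, then a duplicate retest at 5 µM averaging 50% or more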;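 also: plate controls were cells with TRAIL plus DMSO for no effect and medium-only wells lacking cells for full effect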
SENP7 inh: SENP7 protease inhibition | recombinant SENP7, Z-RLRGG-aminoluciferin luminescence, 40 min | inhibition, % at 5 µM | actives 1.5% (n = 330,000) | AID 434973;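 active = inhibition above about 50% at the single test dose, limit read from the data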;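 also: plate controls were DMSO with enzyme for no effect and no enzyme buffer wells for full effect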
SENP6 inh: inhibitors of human SENP6 protease; inhibition, % at 10 µM; actives 1.8% (n = 330,000); Q9GZR1; Recombinant SENP6 catalytic domain, aminoluciferin luminescence; AID 2599;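 active = inhibition above about 50% at the single tested dose, limit read from the data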;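 also: plate controls were DMSO wells with enzyme for no effect and DMSO wells lacking enzyme for full effect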
SENP8 conf: human SENP8 inhibition, confirmed. shares compounds with SENP7 inh. Recombinant SENP8, Z-RLRGG-aminoluciferin luminescence, 60 min. inhibition, % at 12.5 µM. actives 40% (n = 6,200);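 active = mean inhibition across replicates above about 50%, limit read from the data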
SENP6 confirm: human SENP6 inhibition, confirmed | shares compounds with SENP7 inh | recombinant SENP6, Z-RLRGG-aminoluciferin luminescence | inhibition, % at 12.5 µM | actives 58% (n = 6,200) | AID 488915
SENP7 confirm: confirmation of human SENP7 protease inhibitors. recombinant SENP7, Z-RLRGG-aminoluciferin luminescence, 40 min. shares compounds with SENP7 inh. inhibition, % at 12.5 µM. actives 69% (n = 6,200)
Casp3 select: caspase-3 inhibition (SENP selectivity assay); AID 488918; purified caspase-3, Z-DEVD-aminoluciferin luminescence, 60 min; shares compounds with SENP7 inh; inhibition, % at 12.5 µM; actives 60% (n = 6,200);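 active = mean inhibition above about 50%, limit read from the data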;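 also: plate controls were enzyme with DMSO for no effect and wells without caspase-3 for full effect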
Target sequence (P42574 28-227 limits assumed): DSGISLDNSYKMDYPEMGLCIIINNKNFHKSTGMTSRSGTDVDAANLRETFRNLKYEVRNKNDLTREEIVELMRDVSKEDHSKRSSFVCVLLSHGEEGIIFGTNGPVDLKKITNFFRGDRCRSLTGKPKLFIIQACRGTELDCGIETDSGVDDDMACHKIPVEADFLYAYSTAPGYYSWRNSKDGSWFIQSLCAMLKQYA
Luc interf: luminescence interference (SENP counter-screen). actives 39% (n = 6,200). shares compounds with SENP7 inh. inhibition, % at 12.5 µM. Pre-incubated SENP8/Z-RLRGG-aminoluciferin, luciferase luminescence interference;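 active = mean inhibition above about 50% when retested at one dose, limit read from the data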;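 also: plate controls were DMSO wells with completed reaction for no effect and substrate without enzyme for full effect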
An asterisk follows results filed as active; . = no result given.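 The calls were made as follows, unless noted: active = mean inhibition above about 50% in the one-dose retest (limit read from the data); inactive = the rest.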

SMILES	SENP8 block-1	TRAIL sens C8	SENP8 block-2	PPC-1+TRAIL kill	SENP7 inh	SENP6 inh	SENP8 conf	SENP6 confirm	SENP7 confirm	Casp3 select	Luc interf
Cc1ccc(NC(CC(=O)c2ccccc2)C(=O)O)cc1Cl (stereo not given)	-34	31	74*	11	65*	-8	-12	8	18	36	19
O=C(COc1ccc(Cl)cc1Cl)Nc1cccc(-c2ccc(N3CCOCC3)nn2)c1	-24	39	-6	.	76*	2	8	9	-3	5	-1
CCn1c(=S)sc2c(=O)n(CC(=O)Nc3cccc(OC)c3)c(C)nc21	10	-2	9	.	2	4	.	.	.	.	.
Cc1cccc(-c2nnc(-c3ccccc3)o2)c1	5	16	74*	16	86*	88*	4	86*	98*	82*	66*
CCOC(=O)C1=C(O)C(=O)N(c2ccc(S(N)(=O)=O)cc2)C1c1cccc([N+](=O)[O-])c1 (stereo not given)	26	-20	-9	2	-5	-12	.	.	.	.	.
CC(=O)c1ccc(NC(=O)c2cnn3ccccc23)cc1	-20	3	27	33	37	56*	33	32	73*	73*	60*
O=C(NCc1ccco1)c1nc2ccccc2s1	24	8	-6	-9	-2	14	.	.	.	.	.
CCN(C(=S)Nc1cccnc1)c1ccccc1	12	2	-2	-7	11	7	.	.	.	.	.
COc1ccccc1/C=C/C=NC1C(=O)N(c2ccccc2)[N+](C)=C1C (stereo not given)	11	-40	-4	1	-4	-17	.	.	.	.	.
c1ccc2[nH]c(Cn3nnc4ccccc43)nc2c1	2	3	-1	.	-5	-9	.	.	.	.	.
Cc1cccc(-n2c(SCC(=O)c3c(N)n(C4CC4)c(=O)[nH]c3=O)nnc2N2CCOCC2)c1	4	6	-5	.	9	5	.	.	.	.	.
O=C(O)CCN1C(=O)/C(=C\c2cccc(OCc3ccccc3)c2)SC1=S	12	-5	96*	.	37	96*	4	6	0	-2	4
Cn1cccc1C(=O)N/N=C/c1c(Cl)cccc1Cl	4	2	76*	.	83*	79*	83*	82*	72*	91*	26
O=C(CCc1nnc(-c2ccc3c(c2)OCO3)o1)NC(c1cccnc1)C(F)(F)F (stereo not given)	4	-2	0	8	-5	-6	.	.	.	.	.
CCC(=O)Oc1ccc(-c2nc(-c3cccnc3)no2)cc1	25	19	97*	31	99*	97*	99*	100*	103*	99*	98*
Cc1nc2ccc(NC(=O)c3ccc4ccccc4n3)cc2s1	1	6	6	4	71*	3	11	12	40	51*	5
CC(=O)N(C)c1ccc(N=NC2C(=O)N(C(N)=S)N=C2C)cc1 (stereo not given)	15	5	77*	.	80*	2	86*	84*	97*	95*	87*
CC1(C(=O)NS(=O)(=O)Cc2cccc(Cl)c2)CCN1C(=O)CCc1cccs1 (stereo not given)	7	-28	.	.	.	.	.	.	.	.	.
O=C(/C=C/c1ccc(O)c(O)c1)NC(=O)c1ccccc1O	-7	42	69*	.	59*	74*	0	64*	90*	38	74*
N/C(=N\OC(=O)c1cccs1)c1ccc(Cl)cc1	18	39	51*	19	68*	61*	5	6	11	7	11
CN(C)c1ccc(NC(=O)c2ccc([N+](=O)[O-])cc2Cl)cc1	11	34	-1	20	5	25	.	.	.	.	.
Cc1ccc(COc2ccc3c(c2)OCO3)cc1	7	18	75*	.	86*	91*	48	85*	98*	70*	31
COc1ccc(NC(=O)Nc2ccc3nc([C@@H]4O[C@H](CO)[C@@H](O)[C@H](O)[C@H]4O)[nH]c3c2)cc1OC1CCCC1	6	37	.	.	.	.	.	.	.	.	.
CC1CC(C)(C)CC2(C1)NC(=O)N(CC(=O)N1CCN(S(=O)(=O)c3ccc(F)c(F)c3F)CC1)C2=O (stereo not given)	12	17	.	.	.	.	.	.	.	.	.
Cc1ccc(S(=O)(=O)N2[C@H](CC(=O)c3ccc(Cl)c(Cl)c3)OC[C@@H]2C)cc1	24	0	.	.	.	.	.	.	.	.	.
SMILES	SENP8 block-1	TRAIL sens C8	SENP8 block-2	PPC-1+TRAIL kill	SENP7 inh	SENP6 inh	SENP8 conf	SENP6 confirm	SENP7 confirm	Casp3 select	Luc interf
Cc1noc(NS(=O)(=O)c2ccc(NC(=O)C(CC(C)C)N3C(=O)c4ccccc4C3=O)cc2)c1C (stereo not given)	11	-11	8	-4	3	-13	.	.	.	.	.
O=C(O)c1cc(N=Nc2c(O)[nH]c3ccc([N+](=O)[O-])cc23)ccc1Cl	30	3	65*	.	49	54*	44	25	21	28	38
CCN1C(=O)CS/C1=N\S(=O)(=O)c1ccc(Cl)cc1	11	-2	0	21	-9	-18	.	.	.	.	.
CC(C)CN1C(=O)CN(S(C)(=O)=O)CC1(C)C(=O)Nc1ccc2c(c1)OCCO2 (stereo not given)	9	-6	.	.	.	.	.	.	.	.	.
Cc1ccc(NC(=O)Nc2cccs2)cc1	4	28	55*	15	26	64*	2	56*	87*	65*	9
CCOc1ccc(NC(=O)[C@@H](NC(=O)OCc2ccccc2)[C@@H](C)CC)cc1	7	0	5	3	5	4	.	.	.	.	.
O=c1c2c3c(sc2nc2n1CCCCC2)CCCC3	4	10	21	4	33	62*	22	45	57*	56*	16
c1ccc(-c2nc(C3CCCCC3)no2)cc1	13	-6	12	2	34	59*	-5	-1	57*	13	5
COc1cc(C(=O)O/N=C(\N)c2ccncc2)cc(OC)c1OC	19	12	7	33	8	-33	.	.	.	.	.
O=C([C@H]1O[C@@H](n2ccc(=O)[nH]c2=O)[C@H](O)[C@@H]1O)N1CCN(Cc2ccccn2)CC1	11	4	.	.	.	.	.	.	.	.	.
CC(C)(C)NC(=S)NCc1ccncc1	3	-9	6	12	-1	-3	.	.	.	.	.
Oc1[nH]c2ccccc2c1C=Nc1ccc2c(c1)OCO2	-5	23	76*	33	1	86*	67*	88*	99*	83*	27
